Screening data: PubChem BioAssay, National Center for Advancing Translational Sciences (NCATS)
Sampled rows, rich in hits. Any-hit rate of the full collection: about 12%.
G9a inh-1 = G9a (human) methyltransferase inhibition. Potency, µM (highest dose often 102 µM), actives largely listed as inhibitors. AID 504332. G9a H3K9 monomethylation, AlphaScreen, 2 h. 350,000 tested, 8.8% active; note: nearly all actives have a fitted effect of over 75% in size
Target sequence (Q96KQ7 913-1193 limits assumed): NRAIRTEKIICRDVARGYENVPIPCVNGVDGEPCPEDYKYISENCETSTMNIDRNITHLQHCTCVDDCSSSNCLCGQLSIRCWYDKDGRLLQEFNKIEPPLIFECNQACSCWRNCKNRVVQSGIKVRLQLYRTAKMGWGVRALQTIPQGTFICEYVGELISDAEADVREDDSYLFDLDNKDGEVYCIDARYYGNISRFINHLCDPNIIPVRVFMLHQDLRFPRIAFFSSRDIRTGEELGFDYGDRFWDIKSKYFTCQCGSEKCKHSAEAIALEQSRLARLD
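Step 1: enzyme (final 20 nM) with compound, 15 min RT. Step 2: substrate peptide 500 nM and SAM 20 uM, 2 h RT. Step 3: anti-H3K9me1 antibody and AlphaScreen beads, 10 min, then plate read.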
JMJD2A Tudor = JMJD2A Tudor domain (human) inhibition. Potency, µM (doses to about 114 µM), actives largely listed as inhibitors. AID 504339. 390,000 tested, 4.4% active. AlphaScreen JMJD2A-Tudor / H3K4me3 peptide binding; note: nearly all actives have a fitted effect of over 50% in size
Sfp inh = blocks B. subtilis Sfp PPTase activity. Q9F4F7. Biochemical Sfp PPTase activity, qHTS. Potency, µM, most hits filed as inhibitors. 310,000 tested, 3.5% active;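 note: the enzyme is Sfp with the accession as filed and its product quenches rhodamine fluorescence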
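Step 1, compound plus 15 nM Sfp-PPTase, 15 min, room temperature. Step 2, add rhodamine-CoA (5 uM) and BHQ-2-YbbR (12.5 uM). Step 3, read 525/598 nm fluorescence at 0 and 30 min.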
BAZ2B inh = blocks human BAZ2B; Q9UIF8; AlphaScreen BAZ2B-H3K14Ac peptide displacement; Potency, µM (highest dose often 114 µM), hits mostly inhibitors; 360,000 tested, 4.4% active; AID 504333; note: nearly all actives have a fitted effect of over 60% in size
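Multi-concentration screen (max 110 uM) measuring displacement of acetylated histone H3 peptide from BAZ2B by AlphaScreen, using 50 nM protein, 50 nM peptide and 10 ug/mL streptavidin donor plus Ni-chelate acceptor beads.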
HP1b chromo inh = HP1-beta chromodomain-methylated histone interaction inhibition; P83916; AlphaScreen HP1-beta / biotin-H3K9me3 peptide binding; Potency, µM (top dose mostly 114 µM), usual class: inhibitors; 390,000 tested, 0.56% active; note: nearly all actives have a fitted effect of over 70% in size
Target sequence (P83916 whole entry, looked up): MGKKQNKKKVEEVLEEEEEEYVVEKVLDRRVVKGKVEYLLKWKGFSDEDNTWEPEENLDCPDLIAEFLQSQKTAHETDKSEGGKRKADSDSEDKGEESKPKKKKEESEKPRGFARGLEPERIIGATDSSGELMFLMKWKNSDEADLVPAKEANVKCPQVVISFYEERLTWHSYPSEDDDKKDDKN
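HP1-beta protein (50 nM final) preincubated 30 min at room temperature with biotinylated H3(1-18)K9me3 peptide (50 nM) in PBS pH 7.4, 0.01% Tween-20, then compound added for 30 min. AlphaScreen streptavidin donor/nickel chelate acceptor beads (10 ug/mL final), 30 min dark, luminescence read.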
PLK1 PBD block = inhibitors of human PLK1 polo-box domain binding | P53350 | Plk1 PBD binding of FITC phosphopeptide, fluorescence polarization | Potency, µM, usual class: inhibitors | 360,000 tested, 2.8% active | AID 720504; note: series mostly up to about 57 µM; nearly all actives have a fitted effect of over 65% in size
G9a inh-2 = inhibits human G9a histone lysine methyltransferase, hit confirmation; shares compounds with JMJD2A Tudor; Potency, µM, actives largely listed as inhibitors; 370 tested, 89% active; G9a H3K9 monomethylation, AlphaScreen, 2 h; note: nearly all actives have a fitted effect of over 65% in size
TbPYK inh = Trypanosoma brucei pyruvate kinase inhibition, cherry-pick confirmation; shares compounds with PLK1 PBD block; recombinant TbPYK, Kinase-Glo ATP luminescence; Potency, µM (highest dose often 76.9 µM), actives largely listed as inhibitors; 890 tested, 67% active; note: nearly all actives have a fitted effect of over 70% in size
TbPYK orthogonal = orthogonal confirmation of Trypanosoma brucei pyruvate kinase inhibitors; shares compounds with PLK1 PBD block; recombinant TbPYK, ADP-Glo luminescence, 60 min; Potency, µM (doses to about 76.9 µM), hits mostly inhibitors; 890 tested, 62% active; AID 720584; note: nearly all actives have a fitted effect of over 75% in size
Numbers stand for hits; . = inactive; ? = inconclusive; / = not tested or not shown; [ ] = remark or other dose. Calls come from the whole dose curve; as a rule, active = well fitted curve in the direction sought with a large enough effect; inconclusive = small, poorly fitted or top-dose-only effect, or another doubt; inactive = no such curve, though single readings can be large; an effect the other way counts as inactive or inconclusive.

SMILES	G9a inh-1	JMJD2A Tudor	Sfp inh	BAZ2B inh	HP1b chromo inh	PLK1 PBD block	TbPYK inh	TbPYK orthogonal	others
O=C(CC1N=C2c3ccccc3N=C(SCc3ccccc3F)N2C1=O)NCc1cccs1 (stereo unspecified)	.	.	/	.	.	/	/	/
CCN1C(=O)/C(=C2/C=Cc3cc(C)ccc3N2CC)N(C)C1=S	11µM	16µM	?	40µM	?	.	35µM	.
NS(=O)(=O)c1ccc(NC(=S)NCc2ccccc2Cl)cc1	?	.	.	.	.	?	/	/
CCOc1ccc2ccccc2c1/C=N/NC(=O)c1ccc(C)nc1	.	.	.	.	.	.	/	/
O=C(O)C1OC(Oc2cc3oc(-c4ccccc4)cc(=O)c3c(O)c2O)C(O)C(O)C1O (stereo unspecified)	40µM	20µM	8.9µM	.	.	.	2.8µM	2.8µM
CCOc1ccc(-c2c(=O)n(O)c3ccccc3[n+]2[O-])cc1	.[2.33 µM]	79µM	.	56µM	.	?	?	.
Cc1cnc(CNc2cc(-c3ccccc3CN(C)C)ncn2)cn1	.[0.501 µM]	/	.	/	/	/	/	/
O=C(CSc1ncn(-c2ccccc2)n1)Nc1nc2ccccc2s1	?	45µM	?	.	.	.	/	/	G9a inh-2=3.6
Cn1cccc1C(=O)C(=O)Nc1cc(Cl)cc(Cl)c1	.	16µM	.	.	.	3µM	.	.
Cc1ccc(C[C@H](C(=O)O)N2C(=O)c3ccc(C(=O)O)cc3C2=O)c(C)c1	.[12.7 µM]	.	.	.	/	/	/	/
CCOC(=O)c1nc(Nc2cc(Cl)ccc2OC)c2ccccc2n1	.	.	.	.	.	.	/	/
C#CCn1c(C2CC(=O)N(c3ccc(OCC)cc3)C2)nc2ccccc21 (stereo unspecified)	.	.	/	.	.	/	/	/
CCn1cnc2cc(NCc3cccc(OC)c3O)ccc21	?	.	.	?	.	.	/	/	G9a inh-2=0.28
CSc1ccc(CN2CCC(C)(Oc3cccc(F)c3)C2)cc1 (stereo unspecified)	/	/	/	/	/	.	/	/
CCCn1cnc2cc(NCc3ccc(OC)cc3OC)ccc21	2.8µM	?	/	40µM	.	/	/	/	G9a inh-2=5.8
CCc1ccc(N2CSC3=C(C#N)C(c4cccs4)CC(=O)N3C2)cc1 (stereo unspecified)	?	32µM	2.5µM	?	.	19µM	4.5µM	2µM
CCOC(=O)N1CCC2(CC1)NCCc1c2[nH]c2ccccc12	?	.	.	.	.	.	/	/
CN(C)C1=NC[C@H](Cc2ccccc2)N1CCCC1CCCC1	?	.	/	?	.	.	/	/	G9a inh-2=2.8
COc1ccc(NC(=O)c2ccc(-c3ccc(C(C)=O)cc3)o2)cn1	1.6µM	.	/	.	.	.	/	/	G9a inh-2=?
CC1=CC(C)(C)NC(=S)N1c1cccc2ccccc12	.	.	.	.	.	.	/	/
O=C(c1ccccc1)c1cc2ccc(O)cc2oc1=O	.	.	.	.	.	.	?	.
COc1ccc(OC)c(NC(=O)c2ccccc2N(Cc2ccccc2)S(C)(=O)=O)c1	?	.	.	.	.	.	8.9µM	14µM
COc1ccc([N+](=O)[O-])cc1NC(=O)CSc1nc(C)cc(C)n1	2.5µM	?	22µM	.	.	13µM	28µM	16µM	G9a inh-2=6.3
O=C(CSc1ccc2ccccc2c1)NCCc1ccc(O)c(O)c1	2.5µM	7.9µM	25µM	/	79µM	.	7.1µM	16µM
Cc1ccc(C)c(CN2C(=O)c3ccccc3S(=O)(=O)c3ccc(C(=O)N4CCc5ccccc54)cc32)c1	?	.	/	?	.	/	/	/
SMILES	G9a inh-1	JMJD2A Tudor	Sfp inh	BAZ2B inh	HP1b chromo inh	PLK1 PBD block	TbPYK inh	TbPYK orthogonal	others
CCN(c1ccc(NC(=O)COC(=O)c2ccc(S(=O)(=O)N3CCCC3)cc2)cc1)C(C)C	?	.	.	.	.	.	/	/	G9a inh-2=2.2
Cc1ccc(OCC(=O)Nc2ccc3c(c2)C(=O)NC3=O)cc1	/	?	.	.	.	.	/	/
COc1ccc(Br)cc1CNc1ccc(N2CCOCC2)cc1	?	40µM	.	28µM	?	.	/	/	G9a inh-2=3.2
CC1(C(=O)NCCC(F)(F)F)Cc2c(-c3cccc(C(N)=O)c3)ccnc2O1 (stereo unspecified)	/	/	/	/	/	.	.	.
CC(C)CN(C(=O)CCCSc1nc2ccccc2[nH]1)c1c(N)n(Cc2ccccc2)c(=O)[nH]c1=O	.	.	/	.	.	.	/	/
COc1cc2nc(/C=C/c3cc(OC)c(OC)c(OC)c3)sc2cc1SC	.	.	?	.	.	.	/	/
CCOc1ccc(-c2c(=O)n(OCC)c3ccccc3[n+]2[O-])cc1	.	.	.	.	.	?	/	/
CCN(c1ccccc1)S(=O)(=O)c1cccc(C(=O)NCC(c2ccco2)N2CCCCC2)c1 (stereo unspecified)	/	.	/	/	.	.	/	/
CC(C)(C)C1CCc2c(sc(NC(=O)c3ccncc3)c2C(=O)Nc2ccccc2Cl)C1 (stereo unspecified)	2.2µM	?	/	.	.	/	/	/	G9a inh-2=?
COC(=O)c1ccc(OCC2c3cc(OC)c(OC)cc3CCN2C(=O)c2ccccc2C)cc1 (stereo unspecified)	.	?	/	?	.	/	/	/
Cc1ccc(CCSc2ccc(F)cc2)cn1	/	.	.	.	.	?	/	/
COc1ccc(CNC(=O)C(=O)NCC(c2ccco2)S(=O)(=O)c2ccc(Cl)cc2)cc1 (stereo unspecified)	.	.	/	.	.	/	/	/
COCCCN1C(=O)C(=O)/C(=C(/O)c2ccc(OC)cc2)C1c1cccc(OC)c1 (stereo unspecified)	?	.	.	.	.	.	/	/
O=C(CNC(=O)OCc1ccccc1)Nc1ccc(F)cc1	?	?	/	.	.	.	/	/	G9a inh-2=?
Cc1ccccc1CN1C(=O)c2ccccc2Sc2ccc(C(=O)OCc3ccco3)cc21	.	.	/	.	.	/	/	/
CCN(Cc1ccncc1)Cc1c(O)ccc2ccccc12	1.4µM	79µM	.	.	?	2.7µM	/	/	G9a inh-2=0.36
Clc1nssc1=Nc1nncs1	.[0.501 µM]	22µM	/	50µM	?	2.4µM	2µM	5µM
Cc1cc(C2=NNC(=Nc3ccccc3)SC2)c(C)n1C	8.9µM	?	32µM	?	?	.	?	14µM
CCN1/C(=C/C(C)=C/c2sc3ccccc3[n+]2CC)Sc2ccccc21	18µM	18µM	32µM	22µM	?	.	?	.
O=C(Cn1nc(-c2ccc(Cl)cc2)ccc1=O)NCCc1ccccc1	.	.	/	.	.	/	/	/
CCN1CCN(c2oc(-c3ccc(OC)cc3)nc2C#N)CC1	/	.	/	/	.	.	/	/
